PubChem BioAssay (NCATS)
Inconclusive results are not listed. A call without a number means that no potency is given here. The source made the active and inactive calls. Calls come from the whole dose curve; as a rule, active = well fitted curve in the direction sought with a large enough effect; inconclusive = small, poorly fitted or top-dose-only effect, or another doubt; inactive = no such curve, though single readings can be large; an effect the other way counts as inactive or inconclusive.

Test system: not listed separately
Assay: Primary fluorescence-based thiol-reactive (MSTI) qHTS assay for identification of artifact compounds. (AID 1845221); note: nearly all actives have a fitted effect of over 65% in size; note: potency is the fitted concentration of half-maximal effect
Conditions: MSTI thiol-reactivity probe, 1 h; series mostly up to 53.8 µM
Procedure, shortened: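 One-hour, room-temperature, dark incubation of compound with 4 uM MSTI in PBS (pH 7.4, 2% DMSO) precedes a fluorescence read at 525 nm excitation, 598 nm emission; Hill-equation fitting yields concentration-response values.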

Structure (SMILES) | Potency
Cc1nc(N)sc1-c1ccnc(Nc2ccc(N3CCOCC3)cc2)n1 | 1.5 µM (active)
O=c1[nH]cnc2c1ncn2[C@H]1CC[C@@H](CO)O1 | inactive
COc1cc2c(cc1OC)CN(CCc1ccc(NC(=O)c3cc(OC)c(OC)cc3NC(=O)c3cnc4ccccc4c3)cc1)CC2 | inactive
CC(C)(C)Cn1c(N)nc2ccc(-c3[nH]c(C(C)(C)C)nc3-c3ccc(F)cc3)nc21 | 1.89 µM (active)
CC(=O)Nc1ccc([C@H](C)C(=O)Nc2ncc(C(C)C)s2)cc1 | inactive
COc1ccc(Cc2ccc(NC(N)=O)cc2)cc1-c1cccc(Cl)c1 | inactive
CNC1CCC(N(Cc2cccc(-c3ccncc3)c2)C(=O)c2sc3c(F)ccc(F)c3c2Cl)CC1 (stereo not drawn) | inactive
CN(C[C@@H]1COCCO1)S(=O)(=O)Nc1ccc2ccc3ncc(-c4cnn(C)c4)cc3c(=O)c2c1 | inactive
CC(C)C(=O)Nc1ncc(-c2cc(C(F)F)nn2-c2c(Cl)cccc2Cl)s1 | inactive
CC(C)C(=O)Oc1ccc(CO)cc1[C@H](CCN(C(C)C)C(C)C)c1ccccc1 | inactive
COc1ccc2c(Oc3ccc(NC(=O)c4c(C)n(CC(C)(C)O)n(-c5ccccc5)c4=O)nc3)ccnc2c1 | inactive
COc1cc2ncnc(-n3nc(-c4ccccn4)nc3N)c2cc1OC | inactive
O=c1cc(CN2CCOCC2)occ1OCCCCCSc1ccnc2cc(C(F)(F)F)ccc12 | inactive
COCCOC(=O)C1=C(C)NC2=C(C(=O)CC(c3ccccc3OC)C2)C1c1cccc(O)c1 (stereo not drawn) | inactive
C=C1C(=O)[C@@]23C(CC[C@@H]1[C@H]2O)[C@@]12CO[C@]3(O)[C@@H](O)[C@@H]1C(C)(C)CC[C@@H]2O (stereo partly drawn) | inactive
COc1ncc(-c2ccc3nccc(-c4ccnnc4)c3c2)cc1NS(=O)(=O)c1ccc(F)cc1F | inactive
Cc1ccc(Nc2cc(-c3cccc(N4C(=O)c5ccccc5C4=O)c3)ncn2)cc1NS(C)(=O)=O | inactive
CS(=O)c1ccc(-c2nc(-c3ccc(F)cc3)c(-c3ccncc3)[nH]2)cc1 (stereo not drawn) | inactive
CC(C)(C)c1cc(C(=O)O)c(NC(=O)Nc2ccc3[nH]ncc3c2)s1 | 1.06 µM (active)

Test system: Nanoluciferase (engineered Oplophorus gracilirostris luciferase)
Assay: Primary Nanoluciferase (NLuc) qHTS assay for identification of artifact compounds. (AID 1845222);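 note: NLuc secreted into diluted conditioned medium of S16 cells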
Conditions: NLuc-conditioned medium, Nano-Glo luminescence, 5 min; series mostly up to 54.1 µM
Procedure, shortened: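 S16 cell supernatant NLuc, 1:55; cpds qHTS; 15 min RT dark; Nano-Glo substrate 1:100, 5 min; luminescence; Hill fit of % inhibition.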

Structure (SMILES) | Potency
Cc1nc(N)sc1-c1ccnc(Nc2ccc(N3CCOCC3)cc2)n1 | inactive
O=c1[nH]cnc2c1ncn2[C@H]1CC[C@@H](CO)O1 | inactive
COc1cc2c(cc1OC)CN(CCc1ccc(NC(=O)c3cc(OC)c(OC)cc3NC(=O)c3cnc4ccccc4c3)cc1)CC2 | inactive
CC(=O)Nc1ccc([C@H](C)C(=O)Nc2ncc(C(C)C)s2)cc1 | inactive
COc1ccc(Cc2ccc(NC(N)=O)cc2)cc1-c1cccc(Cl)c1 | inactive
CNC1CCC(N(Cc2cccc(-c3ccncc3)c2)C(=O)c2sc3c(F)ccc(F)c3c2Cl)CC1 (stereo not drawn) | inactive
CC(C)C(=O)Nc1ncc(-c2cc(C(F)F)nn2-c2c(Cl)cccc2Cl)s1 | inactive
CC(C)C(=O)Oc1ccc(CO)cc1[C@H](CCN(C(C)C)C(C)C)c1ccccc1 | inactive
COc1ccc2c(Oc3ccc(NC(=O)c4c(C)n(CC(C)(C)O)n(-c5ccccc5)c4=O)nc3)ccnc2c1 | inactive
COc1cc2ncnc(-n3nc(-c4ccccn4)nc3N)c2cc1OC | inactive
C=C1C(=O)[C@@]23C(CC[C@@H]1[C@H]2O)[C@@]12CO[C@]3(O)[C@@H](O)[C@@H]1C(C)(C)CC[C@@H]2O (stereo partly drawn) | inactive
Cc1ccc(Nc2cc(-c3cccc(N4C(=O)c5ccccc5C4=O)c3)ncn2)cc1NS(C)(=O)=O | inactive
CS(=O)c1ccc(-c2nc(-c3ccc(F)cc3)c(-c3ccncc3)[nH]2)cc1 (stereo not drawn) | inactive
CC(C)(C)c1cc(C(=O)O)c(NC(=O)Nc2ccc3[nH]ncc3c2)s1 | inactive
